Reference: PubChem BioAssay (NCI)
About 83,000 compounds went through this panel and 20% of them were active in at least one assay; those are over-represented in the sample as a whole.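 48-hour exposure, single concentration, 96-well plates; percent growth endpoint where 0 means no net growth. Active: below 10.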 A number with no mark means an inactive call. The source made the active and inactive calls.

Tested on: HCT-116 colon
Assay: NCI-60 one-dose screen, 48 h (100 = growth as untreated, 0 = no growth, -100 = all killed)
Settings: 10 µM unless noted

SMILES | growth
CCCNc1nc(N(C)O)nc(N(C)O)n1 | 5.06% (active)
Brc1ccc(Cn2nnnc2-c2ccn(-c3ccccc3)n2)cc1 | 49.4%
CC(C)(C)CC(C)(C)c1ccc(OCCOCC[N+](C)(C)CC(=O)[O-])cc1 | 107%
CN(C)c1ccc(N)c2ccccc12 | 6.65% (active)
O=C1c2ccccc2C(=Cc2ccccc2)c2ccccc21 | 5.11% (active)
COC(=O)[C@]12CC[C@@H](C)[C@H](C)[C@@H]1C1=CC[C@@H]3[C@@]4(C)C=C(O)C(=O)C(C)=C4CC[C@@]3(C)[C@]1(C)CC2 | 18.1%
Cn1cnc2c1c(=O)n(CCC(=O)Nc1ccc(F)cc1)c(=O)n2C | 86.5%
COC1=C(Br)C(=O)C(OC)=C(Br)C1=O | 90.1%
N#C/C(=C\c1ccc(-c2ccc(F)cc2)o1)c1nc(-c2ccco2)cs1 | 101%
Nc1nc(N)c2nc3c(nc2n1)CCCCCCCCCC3 | 21.4%
COc1ccc(-n2c(/C=C/c3ccc(O)c(OC)c3)cc(/C=C/c3ccc(O)c(OC)c3)nc2=O)cc1 | 21.1%
NC(=O)[C@@H]1CC2CCC1C2 (stereo not given in full) | 101%
COc1cccc(-c2nn(-c3ccccc3)cc2-c2ccnc(NCCNS(=O)(=O)c3ccc(Cl)cc3)c2)c1 | 20.6%
C=C1C(=O)O[C@H]2[C@H]1CC/C(COC(=O)NCc1cc3ccccc3[nH]1)=C\CC[C@@]1(C)O[C@@H]21 | -81.9% (active)
[B-][N+](CC)(CC)c1ccccc1 | 100%
